Source: PubChem BioAssay (NCATS)
Results filed as inconclusive are left out. Where a call stands in place of a potency, no number is given. A number with no mark means an inactive call. Calls of active or inactive are those of the source. Calls come from the whole dose curve; as a rule, active = well fitted curve in the direction sought with a large enough effect; inconclusive = small, poorly fitted or top-dose-only effect, or another doubt; inactive = no such curve, though single readings can be large; an effect the other way counts as inactive or inconclusive.

Columns and labels:
[1] = test system: Zika virus NS2B-NS3 protease (linked construct); experiment: Confirmatory screen NINDS AMC qHTS for Zika virus inhibitors (AID 1347152); settings: Purified linked NS2B-NS3, AMC substrate fluorescence; note: potency is the fitted concentration of half-maximal effect; nearly all actives have a fitted effect of over 70% in size
Outline: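 Purified NS2B-NS3 protease with NS2B hydrophilic domain linked to NS3 protease domain by flexible linker, 1 nM final in 10 mM Tris-HCl pH 8.0, 0.01% Tween 20. Compounds preincubated 15 min, room temperature; Bz-Nle-KRR-AMC 10 microM (Km 18.3 µM); 15-min fluorescence change, 4-parameter Hill fit.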

[2] = test system: Zika virus NS2B-NS3 protease; experiment: Primary screen GU AMC qHTS for Zika virus inhibitors (AID 1347154); settings: Zika NS2B-NS3 unlinked protease, AMC fluorogenic substrate; series mostly up to 54.1 µM; note: nearly all actives have a fitted effect of over 70% in size; note: potency is the fitted concentration of half-maximal effect
Outline: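 Unlinked Zika NS2B hydrophilic domain–NS3 protease complex at 25 nM in 10 mM Tris-HCl pH 8.0, 0.01% Tween 20, with an AMC peptide substrate. Fluorescence change (340/450 nm) over 15 min at room temperature, normalized to controls, fitted to 4-parameter Hill.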

[3] = test system: Zika virus NS2B-NS3 protease (unlinked complex); experiment: Primary screen GU Rhodamine qHTS for Zika virus inhibitors: Unlinked NS2B-NS3 protease assay (AID 1347159); settings: Recombinant ZIKV NS2B-NS3 protease, Rhodamine110 substrate fluorescence; series mostly up to 107 µM; note: nearly all actives have a fitted effect of over 60% in size
Outline: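 A qHTS format was used, with compound concentrations ranging up to 114 microM. Each compound was preincubated with 25 nM NS2B-NS3 protease, and the substrate was then added at 1.5 microM. Curves were fitted with a 4-parameter Hill model.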

[4] = test system: Zika virus NS2B-NS3 protease (linked construct); experiment: 384 well plate NINDS Rhodamine confirmatory qHTS for Zika virus inhibitors (AID 1347164); settings: rhodamine-110 peptide substrate fluorescence; series mostly up to 100 µM;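 note: fluorescence from protease cleavage of Ac-LKRR-rhodamine 110 substrate; potency is the fitted concentration of half-maximal effect; nearly all actives have a fitted effect of over 65% in size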
Outline: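 Linked protease at a final 5 nM, 30 nM or 60 nM was preincubated ~15 min with compounds, then given 10 microM Ac-LKRR-Rhodamine 110. Fluorescence (ex 485/em 538 nm) after 25 min in the dark at room temperature.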

[5] = HepG2 cells viability qHTS for Zika virus inhibitors (AID 1347168); settings: Zika counter-screen; series mostly up to 45.9 µM
Outline: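 Cells seeded at 2.5 x 10^5 cells/mL in DMEM with 4% FBS and attached overnight at 37 degrees C, then exposed to compound for 24 to 48 hours. Viability read as ATP content by CellTiter Glo luminescence.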

[6] = biological target: N-terminal Xaa-Pro-Lys N-methyltransferase 1 (Homo sapiens) (UniProt Q9BV86); experiment: qHTS Assay for Inhibitors of N-terminal methyltransferase 1 (NTMT1): LOPAC validation of the NTMT1 SAHH-coupled ThioGlo3 Assay (AID 1347143); settings: recombinant NTMT1, SAHH-coupled ThioGlo3 fluorescence; series mostly up to 114 µM;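 note: SAH from peptide methylation measured as thiol fluorescence via SAHH coupling and ThioGlo3; nearly all actives have a fitted effect of over 70% in size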
N-terminal Xaa-Pro-Lys N-methyltransferase 1 (Homo sapiens), sequence (Q9BV86 whole entry, looked up): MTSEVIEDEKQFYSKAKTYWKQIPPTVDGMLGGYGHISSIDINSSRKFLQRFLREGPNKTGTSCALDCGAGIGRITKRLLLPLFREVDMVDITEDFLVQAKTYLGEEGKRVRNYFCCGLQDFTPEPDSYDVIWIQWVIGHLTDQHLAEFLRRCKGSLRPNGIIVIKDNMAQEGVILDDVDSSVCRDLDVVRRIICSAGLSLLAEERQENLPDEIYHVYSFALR
Outline: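 Recombinant human NTMT1 (125nM) was pre-incubated 1 min at room temperature with compounds over a concentration range, then a mix of 100uM SAM, 10uM SAHH and 15uM ThioGlo3 (concentrations in added reagent) was added. ThioGlo3 fluorescence (ex 340/em 450nm) after 30 min was normalized to the initial reading.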

[7] = test system: Zika virus NS2B-NS3 protease (unlinked); experiment: Optimization of GU AMC qHTS for Zika virus inhibitors: Unlinked NS2B-NS3 protease assay (AID 1347151); settings: recombinant ZIKV NS2B-NS3 protease, fluorogenic AMC substrate; series mostly up to 52.5 µM; note: nearly all actives have a fitted effect of over 80% in size; note: potency is the fitted concentration of half-maximal effect
Outline: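 Noncovalent complex of NS2B hydrophilic domain and NS3 protease domain, 25 nM final, in 10 mM Tris-HCl pH 8.0, 0.01% Tween 20. AMC fluorescence change over 15 min at room temperature was fitted to a 4-parameter Hill equation.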

[8] = biological target: Lysine-specific demethylase 5B (Homo sapiens) (UniProt Q9UGL1); experiment: Optimization screen for KDM5B Histone Demethylases FDH coupled qHTS against the LOPAC library (AID 1347166); settings: KDM5B demethylation, FDH-coupled NADH fluorescence (FDH is formaldehyde dehydrogenase); series mostly up to 57.5 µM
Lysine-specific demethylase 5B (Homo sapiens), sequence (Q9UGL1 whole entry, looked up): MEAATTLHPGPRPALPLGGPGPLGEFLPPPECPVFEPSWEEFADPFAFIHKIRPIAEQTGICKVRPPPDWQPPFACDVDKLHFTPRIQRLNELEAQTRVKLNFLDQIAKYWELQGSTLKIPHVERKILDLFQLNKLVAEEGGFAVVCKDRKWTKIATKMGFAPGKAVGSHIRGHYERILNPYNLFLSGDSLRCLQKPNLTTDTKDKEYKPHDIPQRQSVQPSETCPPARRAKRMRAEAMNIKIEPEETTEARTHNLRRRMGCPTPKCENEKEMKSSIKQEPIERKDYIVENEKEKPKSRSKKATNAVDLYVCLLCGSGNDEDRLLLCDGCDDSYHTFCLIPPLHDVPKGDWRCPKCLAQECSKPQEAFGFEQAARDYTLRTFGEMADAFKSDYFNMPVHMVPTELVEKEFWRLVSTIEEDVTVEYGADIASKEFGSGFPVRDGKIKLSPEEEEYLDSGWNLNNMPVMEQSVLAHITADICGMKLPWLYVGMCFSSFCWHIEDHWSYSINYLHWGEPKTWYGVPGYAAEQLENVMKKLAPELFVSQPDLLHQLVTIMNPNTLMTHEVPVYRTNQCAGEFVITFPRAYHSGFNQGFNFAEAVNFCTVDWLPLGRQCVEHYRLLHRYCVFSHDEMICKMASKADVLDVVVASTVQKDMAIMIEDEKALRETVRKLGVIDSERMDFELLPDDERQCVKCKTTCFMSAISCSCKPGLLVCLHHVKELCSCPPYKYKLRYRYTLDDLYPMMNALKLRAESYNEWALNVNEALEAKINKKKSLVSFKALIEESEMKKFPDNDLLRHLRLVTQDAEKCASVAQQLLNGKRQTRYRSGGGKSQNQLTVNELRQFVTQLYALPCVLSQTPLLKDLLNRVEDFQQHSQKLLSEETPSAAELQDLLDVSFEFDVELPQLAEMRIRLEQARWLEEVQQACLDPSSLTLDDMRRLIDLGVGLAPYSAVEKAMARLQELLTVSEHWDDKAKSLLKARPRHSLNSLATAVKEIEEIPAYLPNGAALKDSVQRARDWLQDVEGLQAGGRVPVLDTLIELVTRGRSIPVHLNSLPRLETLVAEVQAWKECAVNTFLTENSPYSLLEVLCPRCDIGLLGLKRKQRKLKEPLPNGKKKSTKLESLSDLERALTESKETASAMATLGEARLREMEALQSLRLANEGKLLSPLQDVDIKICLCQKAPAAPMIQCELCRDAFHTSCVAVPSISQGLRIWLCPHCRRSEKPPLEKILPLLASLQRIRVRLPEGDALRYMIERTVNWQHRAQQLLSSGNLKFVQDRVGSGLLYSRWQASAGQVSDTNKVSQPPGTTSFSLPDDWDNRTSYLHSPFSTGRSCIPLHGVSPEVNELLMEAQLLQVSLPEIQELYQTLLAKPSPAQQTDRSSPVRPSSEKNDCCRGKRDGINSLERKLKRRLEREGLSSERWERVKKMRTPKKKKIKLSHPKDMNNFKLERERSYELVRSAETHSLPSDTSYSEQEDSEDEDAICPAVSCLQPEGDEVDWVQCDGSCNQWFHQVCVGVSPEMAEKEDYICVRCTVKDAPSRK
Outline: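 KDM5BDeltaAP (200nM final) preincubated 10 min with compound, then 12.5uM H3K4Me3, 25uM a-ketoglutarate, ascorbate, Fe(II), NAD+ and FDH added; 50mM HEPES pH 7.5, 0.01% Tween-20. NADH fluorescence (340/450 nm) change over 30 min, room temperature.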

[9] = test system: Zika virus NS2B-NS3 protease (linked construct); experiment: Primary screen NINDS Rhodamine qHTS for Zika virus inhibitors (AID 1347160); settings: purified NS2B-NS3 protease, Rhodamine110 substrate fluorescence; series mostly up to 57.1 µM; note: nearly all actives have a fitted effect of over 55% in size; note: potency is the fitted concentration of half-maximal effect
Outline: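 Kinetic fluorescence (Ex 480 nm, Em 540 nm) over 15 min with 1.5 microM Rhodamine110 peptide and 25 nM linked protease.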

[10] = Confirmatory screen NINDS Rhodamine qHTS for Zika virus inhibitors (AID 1347161); settings: purified enzyme assay, Rhodamine110 substrate fluorescence, 15 min; series mostly up to 114 µM;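 note: purified Zika NS2B-NS3 protease with linked NS2B cofactor domain and Rhodamine110 peptide substrate; nearly all actives have a fitted effect of over 60% in size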
Outline: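 Purified NS2B-NS3 protease with the NS2B hydrophilic domain joined by a flexible linker (25 nM) in 10 mM Tris-HCl pH 8.0, 0.01% Tween 20, preincubated 15 min at RT with compound; Rhodamine110 peptide substrate 1.5 µM; fluorescence change over 15 min; 4-parameter Hill fit.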

[11] = Tertiary RLuc qRT-PCR qHTS assay for Zika virus inhibitors (AID 1347169); settings: infected Vero cells, reporter luminescence, 48-72 h; series mostly up to 45.9 µM; note: top concentration of the series differs between compounds; nearly all actives have a fitted effect of over 55% in size
Outline: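 Vero cells (1,000 per well) plated overnight at 37 degrees C, treated with compound in DMSO, then infected with recombinant ZIKV-RLuc (Cambodian) at MOI 1-2 for 48-72 hrs. Live-cell Renilla luciferase substrate added; luminescence read after 1-1.5 hrs.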

[12] = ZIKV-mCherry secondary qHTS for Zika virus inhibitors (AID 1347158); settings: Vero cells, ZIKV-mCherry infection imaging, 48-72 h; series mostly up to 49.2 µM; note: top concentration of the series differs between compounds
Outline: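 Vero cells (5,000/well) were given compound, then infected with ZIKV-mCherry at MOI 1 for 48–72 h at 37 °C. After PFA fixation and Hoechst staining, imaging gave percent mCherry-positive cells. The positivity threshold was RFU above 450, 3 SD over negative controls.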

[13] = test system: Zika virus NS2B-NS3 protease (linked); experiment: 384 well plate NINDS AMC confirmatory qHTS for Zika virus inhibitors (AID 1347163); settings: Recombinant NS2B-NS3 protease, Ac-VKTGKR-AMC fluorescence; note: potency is the fitted concentration of half-maximal effect; nearly all actives have a fitted effect of over 50% in size
Outline: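 Linked NS2B-NS3 protease (final 5 nM, 30 nM or 60 nM) was preincubated with compounds (final up to 1 mM) for ~15 minutes. Ac-VKTGKR-AMC substrate (final 30 microM) then reacted for 25 minutes at room temperature in the dark. Fluorescence (ex 355/em 460 nm) was normalized to no-enzyme and no-inhibitor controls.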

[14] = OV-KATE Cancer Cell Toxicity qHTS against the NCATS CANVASS Library (AID 1347345); settings: OV-KATE cells viability, CellTiter-Glo luminescence, 72 h; series mostly up to 38.3 µM
Outline: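 Cells were seeded at 1000 per well, allowed 4 h at 37 degrees C/5% CO2, then pin-treated with an 11-point compound series. After 72 h, viability was read as CellTiter-Glo luminescence following 15min at room temperature.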

[15] = HPAF-II Cancer Cell Toxicity qHTS against the NCATS CANVASS Library (AID 1347346); settings: HPAF-II viability, CellTiter-Glo ATP luminescence, 72 h; series mostly up to 38.3 µM; note: nearly all actives have a fitted effect of over 55% in size
Outline: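 HPAF-II cells at 1000 cells/well were treated with an 11-point concentration series for 72 hours at 37 degrees C. Viability read by CellTiter-Glo luminescence.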

For `NC(=O)c1ccc2nc(-c3ccc(Oc4ccc(Cl)cc4)cc3)[nH]c2c1`, which Potency [1] is on record?
Its Potency is 34.1 µM (active).

What about the Potency [2] of the same compound?
Its Potency is 24.1 µM (active).

What about the Potency [3] of the same compound?
The Potency was “inactive”.

What about the Potency [4] of the same compound?
Its Potency is 251 µM (active).

And the outcome [5]?
Its outcome is “inactive”.

For `C[N+](C)(C)CCCCCC[N+](C)(C)C`, which Potency [6] is on record?
Its Potency is “inactive”.

And the Potency [7]?
The Potency was “inactive”.

What about the outcome [8] of the same compound?
The outcome was “inactive”.

With `N#C[C@H]1C[C@H]2C[C@@H]2N1C(=O)[C@@H](N)C12CC3CC(CC(O)(C3)C1)C2` as the compound, how does the Potency [2] read?
Its Potency is “inactive”.

What does the source list for `NC(=O)c1cccc2[nH]c(-c3ccc([C@H]4CCCN4)cc3F)nc12`?
Potency [1]: 27.1 µM (active); Potency [2]: 24.1 µM (active); Potency [3]: inactive; Potency [9]: inactive; Potency [10]: inactive; outcome [5]: inactive; Potency [11]: inactive

Which Potency [2] does the source give for `CC#CCn1c(N2CCC[C@@H](N)C2)nc2c1c(=O)n(Cc1nc(C)c3ccccc3n1)c(=O)n2C` here?
The Potency was “inactive”.

Which Potency [7] does the source give for `O=c1cc(-c2ccccc2)oc2cc(O)c(O)c(O)c12` here?
Its Potency is 2.71 µM (active).

What about the Potency [2] of the same compound?
Its Potency is “inactive”.

What about the outcome [12] of the same compound?
Its outcome is “inactive”.

And the Potency [9]?
Its Potency is 17.5 µM (active).

What about the Potency [13] of the same compound?
The Potency was 141 µM (active).

And the outcome [5]?
The outcome was “inactive”.

What about the Potency [11] of the same compound?
Its Potency is “inactive”.

What about the outcome [14] of the same compound?
Its outcome is “inactive”.

What about the outcome [15] of the same compound?
Its outcome is “inactive”.

With `COc1ccc2c3c1OC1C[C@@H](O)C=C[C@@]31CCN(C)C2` (stereo partly specified) as the compound, how does the Potency [2] read?
The Potency was “inactive”.

With `Clc1ccc(-c2nc3sccn3c2C=NOCc2ccc(Cl)c(Cl)c2)cc1` as the compound, how does the Potency [2] read?
Its Potency is “inactive”.

Which Potency [7] does the source give for `CCn1cc(C(=O)O)c(=O)c2ccc(C)nc21` here?
Its Potency is “inactive”.

What about the Potency [2] of the same compound?
Its Potency is “inactive”.

What about the outcome [8] of the same compound?
Its outcome is “inactive”.
